The text below walks through data of PubChem BioAssay (EPA / NIEHS).

Each structure is given as a SMILES string. A structure can be active in one record and inactive in another. Calls of active or inactive are those of the source. The calls were made as follows: active = hit-call score of the fitted dose curve at least 0.9, where 1 is the maximum; inactive = score below 0.9.

A short description of the experiment: ATG_PPRE_CIS: Attagene CIS-FACTORIAL HepG2 Assay for human Peroxisome Proliferator-activated Response Element (PPRE) (AID 2282958). The following applies: HepG2 PPRE cis-element reporter, Attagene transcription factor profiling; actives raise or lower the signal. On the procedure:
ATG_CIS is a cell-based, multiplexed-readout assay that uses HepG2, a human liver cell line, with measurements taken at 24 hours after chemical dosing in a 24-well plate.ATG_PPRE_CIS is one of 52 assay component(s) measured or calculated from the ATG_CIS assay. It is designed to make measurements of mRNA induction, a form of inducible reporter, as detected with fluorescence intensity signals by Reverse transcription polymerase chain reaction (RT-PCR) and Capillary electrophoresis technology.Data from the assay component ATG_PPRE_CIS was analyzed into 1 assay endpoint. This assay endpoint, ATG_PPRE_CIS, was analyzed with bidirectional fitting relative to DMSO as the negative control and baseline of activity. Using a type of inducible reporter, measures of mRNA for gain or loss-of-signal activity can be used to understand the reporter gene at the transcription factor-level as they relate to the gene PPARA and PPARD and PPARG. Furthermore, this assay endpoint can be referred to as a primary readout, because this assay has produced multiple assay endpoints where this one serves a reporter gene function. To generalize the intended target to other relatable targets, this assay endpoint is annotated to the nuclear receptor intended target family, where the subfamily is non-steroidal.
Human liver HepG2 cells are transiently transfected with multiple reporter transcription units (MRTUs) in 6-well plates using FuGene 6 reagent (Roche; 3 ml FuGene/1 mg DNA). The MRTU constructs are regulated by a cis-regulating element (promoter). […] A major difference between the CIS and TRANS system is that in CIS activities of endogenous TFs are measured, whereas the TRANS assay evaluates changes in activities of exogenous, chimeric NR-Gal4 proteins. […] At the end of 24 hour incubation, total RNA was isolated using TriZol reagent (Invitrogen). The isolated RNA is then reverse-transcribed using oligo(dT) primer and Mo-MLV reverse transcriptase (Invitrogen) with DNAse I (Ambion) treatment for 30 min. The one-tenth of the produced cDNA was amplified by PCR using Taq DNA polymerase (Invitrogen) and two reporter sequence-specific primers. The PCR products were fluorescently labeled by primer extension with 6-arboxyfluorescein (6-FAM) 5'-labeled reporter sequence-specific primer (2 min at 95 C, 20 s at 68 C and 10 min at 72 C) and these products were digested with 5U of HpaI (New England Biolabs) for 2h at 37 C. The fragments were purified using Qiaquick PCR columns (Qiagen), analyzed on an ABI 3130xL genetic analyzer (Applied Biosystems) with peak positions identified by using a set of X-rhodamine (ROX)-labeled MapMarker1000 molecular weight standards (BioVentures). The raw capillary electrophoresis data was processed using Attagraph software (Attagene).
With `CC(Br)C(=O)O` (stereo not given), the result was inactive.

Consider `CCC[CH2][Sn]([CH2]CCC)([CH2]CCC)[O]C(=O)c1ccccc1`, for which the AC50 was 0.0115 µM (active). Take `COc1ccc(OC)c(C=O)c1`: the outcome was inactive. Turning to `CC12CC1(C)C(=O)N(c1cc(Cl)cc(Cl)c1)C2=O` (stereo not given), the outcome was inactive. Still for that read-out and setting: the value for `C1CCC(NC2CCCCC2)CC1` was “inactive”. Regarding `COP(=O)(OC)O/C(=C\Cl)c1cc(Cl)c(Cl)cc1Cl`, the AC50 was 154 µM (active).

As to `CN(C)P(=O)(N(C)C)N(C)C`, the outcome was inactive. Still for that read-out and setting: the value for `C[C@H]1O[C@@H](O[C@H]2[C@@H](O)C[C@H](O[C@H]3[C@@H](O)C[C@H](O[C@H]4CC[C@@]5(C)[C@H](CC[C@@H]6[C@@H]5CC[C@]5(C)[C@@H](C7=CC(=O)OC7)CC[C@]65O)C4)O[C@@H]3C)O[C@@H]2C)C[C@H](O)[C@@H]1O` was “inactive”. As to `Nc1ncc([N+](=O)[O-])s1`, the molecule was called inactive. In the case of `O=C(O)C(F)(F)C(F)(F)C(F)(F)C(F)(F)C(F)(F)C(F)(F)F`, the AC50 is 63.7 µM (active) and the molecule was classed as inactive.

In the case of `CCCCCCCCCl`, the call was inactive. On the same count and under the same terms, the value for `CC(=O)C(Cl)C(=O)N(C)C` (stereo not given) was “inactive”. With `Oc1c(I)cc(I)cc1I`, the AC50 was 64.2 µM (active). Take `Nc1ccc(N=Nc2ccc(-c3ccc(N=Nc4c(S(=O)(=O)O)cc5cc(S(=O)(=O)O)c(N=Nc6ccccc6)c(O)c5c4N)cc3)cc2)c(N)c1`: the molecule was called inactive.

As to `CC(C)(OO)c1ccccc1`, the result was inactive. On to `Cc1cc(Cl)ccc1O[C@H](C)C(=O)O`, for which the AC50 is 28.7 µM (active). With `COc1cc(OC)nc(NC(=O)NS(=O)(=O)c2ncccc2C(=O)N(C)C)n1`, the outcome was inactive.

As for `O=C(Cl)c1ccc(Cl)cc1`, the molecule was called inactive. As to `CNC`, the molecule was called inactive. For `CC(C)(c1ccccc1)c1ccc(O)c(C(C)(C)c2ccccc2)c1`, the half-maximal activity concentration (AC50) is 3.04 µM (active). For the molecule `CC(C)c1ccc(CO)cc1`, the molecule was classed as inactive. Still for that read-out and setting: the value for `ClCc1cccnc1` was “inactive”; that for `ClC1=C(Cl)[C@]2(Cl)[C@H]3[C@H]([C@H]4C=C[C@H]3C4)[C@@]1(Cl)C2(Cl)Cl` was “inactive”.

Regarding `Cc1ccccc1C(=O)Nc1cccc(OC(C)C)c1`, the call was inactive.

As to `CCC[CH2][Sn]([Cl])([Cl])[Cl]`, the molecule was classed as inactive.

As for `O=C(c1ccccc1)C(Cl)Cl`, the molecule was called inactive. The same measure, in the same setting: the value for `O=P(O)(O)CN(CP(=O)(O)O)CP(=O)(O)O` was “inactive”; that for `COP(=O)(OC)OC` was “inactive”; that for `O=C1C(Cl)=C(Cl)C(=O)c2ccccc21` was “inactive”. Still for that read-out and setting: the value for `O=Cc1cccc(Oc2ccccc2)c1` was “inactive”. Consider `C(=NC1CCCCC1)=NC1CCCCC1`, for which the AC50 was 2.46 µM (active). On to `N#CCc1ccc(Cl)cc1`, for which the molecule was classed as inactive.

Regarding `CCCCC(CC)CO[N+](=O)[O-]` (stereo not given), the molecule was called inactive.

As for `ClC1(Cl)C2(Cl)C3(Cl)C4(Cl)C(Cl)(Cl)C5(Cl)C3(Cl)C1(Cl)C5(Cl)C24Cl` (stereo not given), the result was inactive. As for `C=CC(=O)OCCCCCC(C)C`, the result was inactive. For the molecule `Cc1cc(=O)[nH]o1`, the molecule was classed as inactive. `COP(=S)(OC)Oc1cc(Cl)c(Cl)cc1Cl`: the AC50 is 26.6 µM (active).

Turning to `Nc1ccc(Cl)cc1C(=O)c1ccccc1`, the molecule was classed as inactive. Consider `O=C(CCl)CCl`, for which the call was inactive.
